# Only some compounds are listed: those with a hit (about 12% of all), similar ones and a draw of the others.
# L3MBTL1 block: inhibitors of human L3MBTL1 | Potency, µM (highest dose often 57.1 µM), inactives show at the highest dose activity, negative = inhibition, usual class: inhibitors | 0.66% of 230,000 active | AID 485360 | AlphaScreen L3MBTL1–H3K9me1 peptide binding; also: % is scaled to controls: 0 for no effect and ±100 for the full control effect; nearly all actives have a fitted effect of over 60% in size
#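 AlphaScreen assay: L3MBTL1 (50 nM final) was preincubated 30 min at room temperature with biotinylated H3(1-15)K9me1 peptide (75 nM final), then 30 min with library compounds; streptavidin donor and nickel chelate acceptor beads (10 ug/mL final) added, 30 min dark.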
# JMJD2A Tudor: inhibitors of human JMJD2A Tudor domain; AlphaScreen JMJD2A-Tudor / H3K4me3 peptide binding; 4.4% of 390,000 active; Potency, µM (highest dose often 114 µM), for inactives: at the highest dose activity change, negative = inhibition, hits mostly inhibitors; O75164; AID 504339; also: % is scaled to controls: 0 for no effect and ±100 for the full control effect; nearly all actives have a fitted effect of over 50% in size
# HP1b chromo inh: inhibitors of HP1-beta chromodomain binding to methylated histone tails. Potency, µM (highest dose often 114 µM), inactives show at the highest dose activity change, negative = inhibition, hits mostly inhibitors. AID 540317. 0.56% of 390,000 active. AlphaScreen HP1-beta / biotin-H3K9me3 peptide binding. P83916; also: nearly all actives have a fitted effect of over 70% in size
# Target sequence (P83916 whole entry, looked up): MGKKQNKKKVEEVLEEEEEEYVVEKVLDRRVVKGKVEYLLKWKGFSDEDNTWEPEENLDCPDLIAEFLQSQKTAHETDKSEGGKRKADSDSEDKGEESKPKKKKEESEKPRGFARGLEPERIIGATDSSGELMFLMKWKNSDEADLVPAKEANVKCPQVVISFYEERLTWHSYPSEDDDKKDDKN
#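 AlphaScreen: HP1-beta (50 nM) preformed 30 min with biotin-H3(1-18)K9me3 peptide (50 nM) in PBS pH 7.4, 0.01% Tween-20. Compound added for 30 min at RT, then streptavidin donor/nickel chelate acceptor beads (10 ug/mL) for 30 min.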
# Sfp inh: inhibitors of Bacillus subtilis Sfp phosphopantetheinyl transferase; Biochemical Sfp PPTase activity, qHTS; 3.5% of 310,000 active; Potency, µM, for the others: largest response in the series, negative = inhibition, actives largely listed as inhibitors; Q9F4F7;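 also: the enzyme is Sfp with the accession as filed and its product quenches rhodamine fluorescence; 0% = enzyme reaction without inhibitor and -100% = no enzyme wells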
#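 Fluorescence-quenching assay with 15 nM Sfp, 5 uM rhodamine-CoA and 12.5 uM BHQ-2-labelled ybbR peptide in pH 7.6 Hepes/MgCl2 buffer. Enzyme was pre-incubated with compound for 15 min at room temperature. Rate was taken from the 30-min fluorescence change (525/598 nm).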
# G9a inh: blocks human histone lysine methyltransferase G9a. Q96KQ7. AID 504332. Potency, µM (top dose mostly 102 µM), for inactives: at the top dose activity, negative = inhibition, hits mostly inhibitors. G9a H3K9 monomethylation, AlphaScreen, 2 h. 8.8% of 350,000 active; also: % is scaled to controls: 0 for no effect and ±100 for the full control effect; nearly all actives have a fitted effect of over 75% in size
# Target sequence (Q96KQ7 913-1193 limits assumed): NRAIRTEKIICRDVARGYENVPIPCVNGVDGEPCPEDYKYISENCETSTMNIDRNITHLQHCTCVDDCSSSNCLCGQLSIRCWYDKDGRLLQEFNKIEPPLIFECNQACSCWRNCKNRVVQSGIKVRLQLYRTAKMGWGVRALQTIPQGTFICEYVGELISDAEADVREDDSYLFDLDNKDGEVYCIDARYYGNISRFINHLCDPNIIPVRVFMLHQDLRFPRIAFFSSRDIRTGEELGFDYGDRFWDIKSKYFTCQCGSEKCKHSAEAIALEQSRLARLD
#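 Readings reflect AlphaScreen signal from monomethyl-H3K9 antibody detection. HMT at 20 nM; substrate b-H3K9 500 nM; cofactor SAM 20 uM; 2 h RT reaction; compounds tested as titrations in qHTS with 15 min preincubation.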
# BAZ2B inh: inhibitors of human BAZ2B bromodomain | Q9UIF8 | AlphaScreen BAZ2B-H3K14Ac peptide displacement | Potency, µM (titrated, usually from 114 µM), for the others: top-dose activity change, negative = inhibition, usual class: inhibitors | 4.4% of 360,000 active | AID 504333; also: % is scaled to controls: 0 for no effect and ±100 for the full control effect; nearly all actives have a fitted effect of over 60% in size
#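 BAZ2B (50 nM) with biotin-H3(5-23)K14Ac peptide (50 nM) in PBS pH 7.4, 0.01% Tween-20, preformed 30 min, then compound 30 min at room temperature; top concentration 110uM. AlphaScreen streptavidin donor/nickel chelate acceptor beads (10 ug/mL final), 20 min dark, signal read.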
# * marks the source's active call; other numbers are inactive results; ? = inconclusive; . = no result shown; ! = not active in a repeat; [ ] = another dose, or the depositor's remark. Calls follow the shape of the dose curve; as a rule, active = well fitted curve in the direction sought with a large enough effect; inconclusive = small, poorly fitted or top-dose-only effect, or another doubt; inactive = no such curve, though single readings can be large; an effect the other way counts as inactive or inconclusive. Potency is read from the fitted curve at half-maximal effect.
SMILES,L3MBTL1 block,JMJD2A Tudor,HP1b chromo inh,Sfp inh,G9a inh,BAZ2B inh
COC(=O)c1ccc(CSc2nc(C)nc3sc(C)c(C)c23)o1,-3.1%,-8.3%,32.7%,25.1µM*,?,?
Cc1nc2cc(NCc3ccc(Cl)cc3)ccc2n1C,-6.9%,?,-0.3%,-7.4%,.,-38.7%
CC(C)(C)c1cc(OC(=O)c2ccccc2F)ccc1O,1.8%,-1.7%,28.1%,17.4%,.,-4.0%
CN(C)c1ccc(CNc2nc(-c3ccco3)nn2S(=O)(=O)c2ccc3ccccc3c2)cc1,.,8.91µM*,?,.,7.94µM*,8.91µM*
CC1(C)C2CC[C@]1(C)[C@@H](O)C2,.,.,.,12.8%,2.7%[12.7 µM],.
COc1ccc(N2CCN(C(=O)c3ccc(C)c(NC(=O)c4nsc5ccccc45)c3)CC2)cc1,.,-19.5%,5.7%[57 µM],.,-25.7%[59 µM],?
COc1cc(C(=O)N=c2sc3ccccc3n2C)cc(OC)c1OC,2.7%,50.1µM*,17.7%,21.8%,4.3%,-10.5%
O=C(O)c1ccc(OCCCCCCOC2CCCCO2)cc1 (stereo unspecified),.,?,12.1%,15.8%,12.8%,-2.4%
COCCn1c(C)cc(O)c(C(c2ccccc2)N2CCC(C)CC2)c1=O (stereo unspecified),.,-23.7%,6.8%[57 µM],.,-21.9%[59 µM],1.2%
Cc1ccc(OCC(=O)NNC(=O)c2ccc(NC(=O)C3CC3)cc2)c(C)c1,.,-15.7%,30.2%,4.9%,65.6%,-2.2%
COc1ccccc1-c1nnc(C2CCN(S(=O)(=O)c3ccc(F)c(C)c3)CC2)o1,.,-27.2%,22.9%,.,?,-12.3%
CCS(=O)(=O)N1CCN(C(=O)CC(C)C)CC1,?,-17.6%[57.1 µM],-4.8%,6.0%,23.3%[59 µM],-1.7%
CCC1=NN2C(=N)/C(=C\c3cccn3-c3c(C)cccc3C)C(=O)N=C2S1,-14.7%,-33.1%,9.5%,56.2µM*,?,-21.0%
NC(=O)[C@@H]1CCCNc2c(I)cc([N+](=O)[O-])cc2C(=O)N[C@@H](CO)C(=O)NCC(=O)N1,6.9%,-6.2%,44.9%,29.7%,79.4µM*,-0.8%
c1ccc(COc2ccc(OCCn3cncn3)cc2)cc1,20.2%[11.4 µM],-9.6%,40.2%,10.5%,3.0%[59 µM],-17.9%
COc1cccc(-c2ccc3ncnc(N4CCOCC4)c3c2)c1,.,.,.,0.8%,7.5%[0.501 µM],.
O=C(c1ccncc1)N1CCC2(CC1)CN(C(c1ccccc1)c1ccccc1)C2,.,.,.,6.4%,-2.4%[12.7 µM],.
CCCn1c(N)c(C(=O)CSc2nc(C)nc3sc(C)c(C)c23)c(=O)[nH]c1=O,3.8%,-15.8%,29.9%,.,22.4µM*,-11.4%
c1coc(-c2cc(C3CCNCC3)[nH]n2)c1,-15.1%,-12.4%,-12.7%,6.4%,?,-15.6%
Cc1ccc(N2CCN(S(=O)(=O)c3ccc(C)cc3)CC2)cc1,-2.2%,-17.0%,29.8%,-7.4%,8.3%,-30.8%
CN(CC(=O)Nc1ccc(F)cc1)C(=O)Cn1c(=O)oc2ccccc21,2.4%,4.6%,28.6%,.,-5.8%[12.7 µM],-2.2%
COc1cccc(CN2CCC(C(=O)N3CCN(c4ccccc4F)CC3)CC2)c1OC,10.7%,3.55µM*,?,-11.8%,10µM*,?
O=c1[nH]c2ccccc2c(O)c1O,5.7%,50.1µM*,?,0.316µM*,0.708µM*,2.2%
COc1ccc(C(=O)CN(Cc2ccccc2)C2=NCCS2)cc1,12.1%,-7.7%,26.5%,15.4%,-45.9%,-2.5%
Cc1cccc(CNc2ncnc3ccc(-c4cccc(Cl)c4)cc23)c1,-4.5%,.,.,.,-21.2%[12.7 µM],0.5%
SMILES,L3MBTL1 block,JMJD2A Tudor,HP1b chromo inh,Sfp inh,G9a inh,BAZ2B inh
O=C1CCN(CCc2ccccc2)CCN1C(CSc1ccc(Br)cc1)Cc1ccccc1 (stereo unspecified),.,-35.9%,14.5%,12.0%,.,.
CCOc1ccc(NC(=O)Cn2c(=O)cc(C)c3c(C)nn(-c4cccc(Cl)c4C)c32)cc1,.,-33.0%,58.5%,.,6.7%[59 µM],1.7%
COc1ccc(S(=O)(=O)N2CCOCC2)cc1NC(=O)Cc1sc(C)nc1-c1ccc(F)cc1,-5.0%,-22.1%,7.2%,.,50.1µM*,3.7%
COc1ccc(NC(=O)Cn2c(=O)n(-c3cccc(C(F)(F)F)c3)c(=O)c3sccc32)cc1,.,6.1%,27.7%,.,-0.8%[59 µM],-1.9%
CCc1ccc(OCC(=O)Nc2cc(-c3nc4cc(C)ccc4o3)ccc2C)cc1,.,-14.2%,-1.1%,.,?,-15.8%
Cc1sc(-n2c(C)cc(/C=N/n3cnnc3)c2C)c(C#N)c1C,-3.9%,?,-35.6%,20µM*,8.91µM*,?
COc1cc(/C=N/NC(=O)c2c(C)nc3ccc(Cl)cn23)cc(OC)c1OC,-8.1%,22.4µM*,156.8%,-11.3%,.,?
NC(=O)[C@@H]1CCCNc2c(F)cc([N+](=O)[O-])cc2C(=O)N[C@@H](CO)C(=O)NCC(=O)N1,2.6%,-11.8%,20.6%,23.6%,?,-10.2%
Cc1ccc(CN(C(=O)COc2ccc(Cl)c(C)c2)c2ccccn2)o1,.,-3.3%,24.9%,.,1.0%[59 µM],-1.0%
CC(OC(=O)c1ccccc1NCCO)C(=O)NC1CCCCC1C (stereo unspecified),2.1%,-2.9%,52.1%,.,?,-6.0%
CCC(=O)NCc1ccc2[nH]c(C)cc2c1,-0.3%,-17.9%,32.3%,-6.2%,35.5µM*,-15.8%
Nc1cc(Cl)ccc1N1CCCCCC1,-14.3%,-24.0%,-14.0%,-1.4%,10µM*,-37.5%
CCCCC(=O)Nc1c(O)c2ccccc2[nH]c1=O,-3.8%,0.6%,37.8%,9.6%,?,2.9%
O=C(CN1CCCC1)N/N=C/c1c(O)ccc2ccccc12,?,79.4µM*,50.0%,2.4%,8.3%,28.2µM*
C/C(=N/NS(=O)(=O)c1ccc(C)cc1)c1c[nH]c2ccccc12,.,-17.8%,30.1%,-13.2%,25.1µM*,-17.1%
Cn1cccc1C(=S)N=P(C1CCCCC1)(N1CCOCC1)N1CCOCC1,3.4%,35.5µM*,?,-27.7%,8.91µM*,-27.8%
CCOc1ccc2c(c1)C(C)=CC(C)(C)N2,-12.5%,?,-7.1%,?,8.91µM*!,50.1µM*
Nc1nc(CSC(=S)N2CCN(c3ccccc3)CC2)nc(Nc2ccccc2)n1,-26.3%,?,-16.4%,8.5%,44.7µM*,?
Cc1ccc(Cl)cc1N1CCN(C2(c3ccccc3)C(=O)c3ccccc3C2=O)CC1,.,?,-3.7%,.,?,?
COCc1nnc(NS(=O)(=O)c2ccc(OC)cc2)s1,.,-8.0%,35.1%,.,.,.
COc1ccc(N2CCN(C(=O)CCCC(=O)c3ccccc3)CC2)cc1,-5.0%,-22.1%,17.1%,7.2%,-13.8%,?

# Assay outcomes (PubChem)
